# The whole screen tested about 2,400 compounds, of which about 360 (15%) were called active.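 How the source made its calls: active means viability falls under 70% at one or more tested concentrations, taken as toxicity; inactive means viability stays over 70% at every dose.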 The list is a sample of the results. Measured potencies and affinities stand elsewhere.
# Test: viability loss in HeLa cells – cytotoxicity control for MgcRacGAP inhibitor project, dose response (AID 624300)
# Conditions: CellTiter-Glo luminescence, 24 h; series mostly up to 100 µM
row,SMILES,outcome
1,O=C(c1cccc(Cl)c1)N1CCN(C2CCCCC2)CC1,inactive
2,Cc1c(Cl)cccc1NC(=S)Nc1ccc2[nH]c(=O)[nH]c2c1,inactive
3,Cc1ccc(OCCN2CCN(C)CC2)c([N+](=O)[O-])c1,inactive
4,O=C(CSc1nnnn1C1CC1)N1CCN(c2ccc(O)cc2)CC1,inactive
5,CCC(C)N1CCN(C(=O)c2cccs2)CC1 (stereo not given),inactive
6,O=c1oc2ccccc2cc1-c1csc(Nc2ccc(O)cc2)n1,inactive
7,Oc1ccc(Nc2ncnc3c2oc2ccccc23)cc1,inactive
8,OC1CNc2c(ccc3ccccc23)C1 (stereo not given),inactive
9,CC(CCN1CCN(CCO)CC1)c1ccccc1 (stereo not given),inactive
10,O=[N+]([O-])c1ccc(N2CCN(CCOCCO)CC2)c([N+](=O)[O-])c1,inactive
11,OCCN1CCN(Cc2ccc3ccccc3c2)CC1,inactive
12,COc1ccc(OCCOCCN2CCN(C)CC2)cc1,inactive
13,COc1ccc(O)c(/C=N/NC(=O)c2c(C)nnn2-c2nonc2N)c1,inactive
14,c1ccc(CC2CCN(Cc3ccccn3)CC2)cc1,inactive
15,CCC1(c2ccccc2)NC(=O)N(CC(=O)Nc2ccc(N3CCCC3)cc2C)C1=O (stereo not given),inactive
16,CCOC(=O)c1c(C)[nH]c(C(=O)CN2CCN(CC)CC2)c1C,inactive
17,CCOC(=O)C1=C(C)Nc2ccc(C)cc2S1,inactive
18,COC(=O)c1cc(NCc2cccs2)ccc1N1CCOCC1,inactive
19,COc1cc(CNc2ccc(N3CCN(C(C)=O)CC3)cc2)ccc1OCc1ccccc1,inactive
20,COc1cc(CNc2ccc3[nH]c(=O)[nH]c3c2)ccc1OCc1ccccc1,inactive
21,O=C(N/N=C/c1ccc(O)c2ccccc12)c1cccnc1,inactive
22,Cc1nc(N)sc1-c1ccccc1,inactive
23,COc1cc(Br)c(CNc2cc(C)ccc2C)cc1OC,inactive
24,CC1=NN(c2cccc(C(=O)O)c2)C(=O)/C1=C\C=C\c1ccco1,inactive

row,SMILES,outcome
1,COc1ccccc1/C=C1/C(=O)N(c2ccccc2)N=C1C,inactive
2,Cc1c(N2C(=O)/C(=C\c3ccc(N(C)C)cc3)N(C)C2=S)c(=O)n(-c2ccccc2)n1C,inactive
3,CC1=NN(c2ccc(C(=O)O)cc2)C(=O)/C1=C\c1ccc(OC(=O)c2cccs2)cc1,inactive
4,Cc1ccc(N2C(S)=C(C#N)C(=O)NC2c2ccco2)cc1 (stereo not given),inactive
5,CCOc1cc(/C=N/NC(=O)C(=O)N2CCCC2)ccc1O,inactive
6,Oc1ccc2ccccc2c1Br,inactive
7,CC[n+]1c(/C=C/N(C)c2ccccc2)oc2ccc(Cl)cc21,inactive
8,CC(=O)N1CCN(c2ccc(NCc3ccco3)cc2)CC1,inactive
9,O=C(O)c1ccc(COc2ccccc2C=C2C(=O)c3ccccc3C2=O)cc1,inactive
10,CCN(CC)c1ccc(/C=C2\C(=O)c3ccc(C(=O)O)cc3C2=O)cc1,inactive
11,Cc1cc(-c2n[nH]c(=S)n2/N=C/c2ccccc2[N+](=O)[O-])n[nH]1,inactive
12,Cc1cccn2c(=S)[nH]nc12,inactive
13,OCC1CCCN(C(=S)Nc2ccc(Nc3ccccc3)cc2)C1 (stereo not given),inactive
14,Nc1ccc(Nc2ccncc2)cc1,inactive
15,Cc1ccc(/C=C/C(=O)Nc2ccc([N+](=O)[O-])c(NC(=O)/C=C/c3ccc(C)o3)c2)o1,inactive
16,Cc1c(O)ccc(NC(=O)/C=C/c2ccccc2)c1C,inactive
17,C/C(=N/NC(=O)CSc1nc2ccccc2n1C)c1ccc(O)cc1,inactive
18,CCOC(=O)C(Cc1ccccc1)C(=O)Nc1ccc(N(CC)CC)cc1 (stereo not given),inactive
19,CCOC(=O)/C(C#N)=C\c1ccc(O)c(OC)c1,inactive
20,CCOc1c(C=C(C#N)C#N)c2ccccc2n1CC,inactive
21,COc1ccc(NC2CCCN(C(=O)CCCn3cncn3)C2)cc1OC (stereo not given),inactive
22,O=C(CNC(=O)C1COc2ccccc2O1)N/N=C/c1ccc(O)cc1O (stereo not given),inactive
23,Nc1ccc(Nc2nc(-c3ccncc3)cs2)cc1,inactive
24,CCCCN(C)CCNC(=O)CSCc1ccc(C)cc1,inactive

row,SMILES,outcome
1,O=C(Nc1n[nH]c(=S)s1)c1ccco1,inactive
2,CN(Cc1ccccc1)Cc1c(O)ccc2ccccc12,inactive
3,COc1ccc(CN2CCC(C(N)=O)CC2)cc1OCc1ccccc1,inactive
4,COC(=O)c1cc(NCc2ccccc2F)ccc1N1CCOCC1,inactive
5,COc1cc2cc(NC(C)=O)cc(NCc3ccccc3)c2cc1OC,inactive
6,COc1ccc(CN2CCN(Cc3ccc4ccccc4c3)CC2)cc1OC,inactive
7,Cc1nc2ccc(-c3nc4ccc(N)cc4[nH]3)cc2[nH]1,inactive
8,Cc1nc(Cc2nnc(SCC(=O)N3CCN(c4ccc(O)cc4)CC3)o2)cs1,inactive
9,Nc1nc(=S)ss1,inactive
10,COc1cc(/C=N/NC(=O)c2cc(-c3ccccc3OC(C)C)nc3ccccc23)ccc1O,inactive
11,COc1cc(/C=N/n2c(C)nc3ccccc3c2=O)ccc1O,inactive
12,C=CCn1c(N/N=C/c2ccc(O)cc2)nc2ccccc2c1=O,inactive
13,COc1cc(/C=C/c2ccc3cccc(O)c3n2)ccc1O,inactive
14,O=c1[nH]c2ccccc2nc1/C=C/c1ccc(O)cc1,inactive
15,COc1cc(/C=C/c2nc3ccccc3c(=O)[nH]2)ccc1O,inactive
16,CCCc1nc2ccccc2c(=O)n1/N=C/c1ccc(O)c(O)c1,inactive
17,COc1cc(/C=C/C(C)=NNc2ccccc2)ccc1O,inactive
18,O=C(CN1CCN(c2ccc(O)cc2)CC1)NCC(=O)Nc1ccc(F)c(F)c1F,inactive
19,Cc1cccc(Nc2n[nH]c(=S)s2)c1C,inactive
20,CN1CCN(CCCNCc2cn(CCC#N)c3ccccc23)CC1,inactive
21,COc1ccc(NC2CCCN(C(=O)CCc3cccc(F)c3)C2)cc1 (stereo not given),inactive
22,COc1cc(C)c(N)cc1C(C)C,inactive
23,CCOC(=O)c1[nH]c2cc(OC)c(OC)cc2c1N,inactive
24,COc1ccc(N2CCN(C(C)C(=O)N3CCCC3)CC2)cc1 (stereo not given),inactive

row,SMILES,outcome
1,CC(=O)N1CCN(CC(O)COc2ccc(Br)cc2)CC1 (stereo not given),inactive
2,O=C1C2C3C=CC(CC3)C2C(=O)N1/N=C/c1ccc(O)c(O)c1 (stereo not given),inactive
3,CCOC(=O)c1[nH]c2ccccc2c1NC(=S)Nc1cccc(C)c1,inactive
4,COc1ccc(NCc2cc3cc(OC)ccc3[nH]c2=O)cc1,inactive
5,COc1ccc(OC(=O)COc2cc(C)ccc2C)cc1,inactive
6,COc1ccc(OC(=O)COc2ccc(C)cc2)cc1,inactive
7,Nc1c(Cl)ncnc1NCCc1ccc(O)cc1,inactive
8,CCOC(=O)/C(C#N)=C1\C(=O)N(Cc2ccccc2)c2ccccc21,inactive
9,COc1ccc(OC)c(CN2CCN(Cc3cccc4ccccc34)CC2)c1,inactive
10,COc1ccc(CN2CCN(Cc3c[nH]c4ccccc34)CC2)c(OC)c1,inactive
11,CCOC(=O)N/N=C/c1ccc(N2CCOCC2)s1,inactive
12,Nc1ccc(-c2nc3ccc(N)cc3o2)cc1,inactive
13,Nc1ccc2nc(N)sc2c1,inactive
14,COc1ccccc1CNC(=O)C[C@@H]1C[C@H]2c3cc(N(C)C)ccc3O[C@H]2[C@H](CO)O1,inactive
15,COc1cc(N2C(=O)C=CC2=O)ccc1N1C(=O)C=CC1=O,inactive
16,COc1ccc(NC2CCCN(C(=O)C3(C)CCCCC3)C2)cc1 (stereo not given),inactive
17,COc1cc(CN2CCN(C(=O)c3cccc4ccccc34)CC2)cc(OC)c1OC,inactive
18,O=C(N/C(=C\c1ccc(O)cc1)C(=O)N1CCCCC1)c1ccccc1,inactive
19,S=c1[nH]nc(-c2ccncc2)n1/N=C/C=C/c1ccccc1,inactive
20,COc1cccc(OC)c1OCCCN1CCOCC1,inactive
21,CCOC(=O)c1[nH]c2ccccc2c1NC(=S)Nc1ccccc1,inactive
22,CCC(=O)Nc1ccc(Nc2ccccc2)cc1,inactive
23,COc1cccc2[nH]c(C(=O)NN)c(N)c12,inactive
24,CC1CN(CCOCCOc2ccccc2-c2ccccc2)CC(C)O1 (stereo not given),inactive

row,SMILES,outcome
1,O=C1C(Cl)=C(NC(=O)c2ccccc2)C(=O)C(Cl)=C1NC(=O)c1ccccc1,inactive
2,O=C1c2ccccc2NC(c2ccc(O)cc2)N1/N=C/c1ccc(O)cc1 (stereo not given),inactive
3,COc1ccc(NC2CCCN(C(=O)c3ccccc3C(F)(F)F)C2)cc1 (stereo not given),inactive
4,COC(=O)c1cc(NCc2c(F)cccc2Cl)ccc1N1CCOCC1,inactive
5,CCOC(=O)c1[nH]c2ccc(OC)cc2c1NC(=O)c1ccccc1C(=O)O,inactive
6,COc1ccc2[nH]c3c(=O)n(CCCCC(=O)N4CCC(C(N)=O)CC4)c(=S)[nH]c3c2c1,inactive
7,COc1ccc(C=Nc2ccc3[nH]ncc3c2)c(O)c1,inactive
8,COc1ccc2[nH]c3c(=O)n(Cc4ccc(C(=O)N5CCC(C(N)=O)CC5)cc4)c(=S)[nH]c3c2c1,inactive
9,CCOC(=O)C1CCN(C2=NC(=O)/C(=C/c3ccc(O)cc3)S2)CC1,inactive
10,c1ccc(-c2ccccc2OCCOCCN2CCOCC2)cc1,inactive
11,COc1cc(NC(C)CCCNC(C)C)c2ncccc2c1OC (stereo not given),inactive
12,C=CCc1cc(OC)ccc1OCCN1CC(C)OC(C)C1 (stereo not given),inactive
13,Cc1cc(O)ccc1NC(=O)c1ccccc1,inactive
14,O=C(Cc1coc2cc(O)ccc12)N1CCN(S(=O)(=O)c2ccc(Br)cc2)CC1,inactive
15,S=C(NCCN1CCOCC1)Nc1ccc(Nc2ccccc2)cc1,inactive
16,COc1ccc(CN2CCN(Cc3ccccc3F)CC2)c(OC)c1,inactive
17,CCN(Cc1ccccc1)C1CCN(Cc2ccc(SC)cc2)CC1,inactive
18,CC1CCCCN1CC(=O)Nc1ccc(N2CCCCCC2)cc1 (stereo not given),inactive
19,CC(=O)N1CCN(c2ccc(NCc3cccs3)cc2)CC1,inactive
20,Cc1c(NC(=S)N/N=C/c2ccc(O)cc2)c(=O)n(-c2ccccc2)n1C,inactive
21,Oc1ccc(/C=N/NC(=S)N2CCOCC2)cc1,inactive
22,COc1cc(CN2CCN(C(=O)CC(C)C)CC2)cc(OC)c1O,inactive
23,O=C(O)CCCNC(=O)/C=C/c1ccco1,inactive
24,O=C(/C=C\c1ccco1)c1ccc(NC(=O)c2ccco2)cc1,inactive

# Source: PubChem BioAssay AID624300 (Southern Research Specialized Biocontainment Screening …, 2012)
